Test [1] can be described thus: AP1 Signaling Pathway (AID 357; active = well fitted curve in either direction with a large enough effect, not every such curve was filed as active;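 note: ME-180 reporter cells stimulated with EGF at its EC50 level; % is set by controls: 0 for no effect and ±100 for the full control effect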). Particulars: ME-180 (cervical carcinoma) AP-1-bla reporter, EGF-induced, beta-lactamase ratio, 5 h; at 38 µM (top of the series). The essentials:
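In this screen, ME-180 cells in Opti-MEM with 0.5% dialyzed FBS received EC50 EGF and compound titrations for 5 h. AP-1 reporter beta-lactamase was detected via CCF4 ratio, giving AC50 for positive and negative modulators.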

The target in test [2] is Cytochrome P450 1A2 (Homo sapiens) (UniProt P05177). In words: p450-cyp1a2 (AID 410; calls by dose curve; note: potency is the fitted concentration of half-maximal effect). The essentials:
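Luminescent demethylation readout: Luciferin-ME (100uM, equal to Km) turned over by 20nM CYP1A2 for 60 min at room temperature after NADPH regeneration addition, following 10 min compound preincubation. Normalization used 57 uM furafylline as full inhibition.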

In test [3] the target is Glucocorticoid receptor (Homo sapiens) (UniProt P04150). Briefly: GR-GFP Redistribution (AID 450;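 active = compounds whose dose series gives a full or clear partial fitted curve of increased nuclear translocation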; note: potency is the fitted concentration of half-maximal effect). Particulars: U2OS GR-GFP nuclear translocation, laser cytometry, 2 h.
Sequence of Glucocorticoid receptor (Homo sapiens) (P04150 whole entry, looked up, the tested form may be a part): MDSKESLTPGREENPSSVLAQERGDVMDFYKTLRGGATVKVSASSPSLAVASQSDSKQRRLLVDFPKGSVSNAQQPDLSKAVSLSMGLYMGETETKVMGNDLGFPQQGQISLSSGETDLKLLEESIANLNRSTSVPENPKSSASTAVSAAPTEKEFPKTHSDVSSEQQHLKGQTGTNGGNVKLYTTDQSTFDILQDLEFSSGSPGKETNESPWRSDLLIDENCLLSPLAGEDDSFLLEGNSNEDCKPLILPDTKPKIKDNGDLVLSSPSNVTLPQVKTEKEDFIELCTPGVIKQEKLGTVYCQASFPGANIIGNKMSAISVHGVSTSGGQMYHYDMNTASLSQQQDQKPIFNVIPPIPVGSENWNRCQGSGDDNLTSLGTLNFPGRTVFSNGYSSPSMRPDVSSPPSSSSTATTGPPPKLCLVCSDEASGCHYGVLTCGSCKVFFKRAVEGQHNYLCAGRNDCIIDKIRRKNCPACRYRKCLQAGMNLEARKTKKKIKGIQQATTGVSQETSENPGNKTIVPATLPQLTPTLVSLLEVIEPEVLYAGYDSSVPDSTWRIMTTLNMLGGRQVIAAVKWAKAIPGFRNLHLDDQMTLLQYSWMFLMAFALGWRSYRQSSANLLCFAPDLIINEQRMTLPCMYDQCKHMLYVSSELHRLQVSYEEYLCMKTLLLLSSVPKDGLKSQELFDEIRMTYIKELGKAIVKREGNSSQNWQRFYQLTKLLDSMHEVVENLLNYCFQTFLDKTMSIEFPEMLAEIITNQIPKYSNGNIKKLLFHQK
For test [4] the target is unchanged. Briefly: GR-EFC Redistribution (AID 451; calls by dose curve; note: potency is the fitted concentration of half-maximal effect). Particulars: CHO-K1 GR-EFC translocation, beta-gal luminescence, 2 h. In outline: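 CHO-K1 cells expressing nuclear EA and GR-ED fragments of b-gal; compounds titrated up to 46 uM final, 2 h at 37 C. GR nuclear translocation read as complemented b-gal luminescence after 1 h RT detection.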
Test [5] addresses 3',5'-cyclic-AMP phosphodiesterase 4B (Homo sapiens) (UniProt Q07343). In words: qHTS Assay for Inhibitors of PDE-IV (AID 607; active = well fitted activation curve with a large enough effect in the main read-out, with a control signal flat, not every such curve was filed as active; note: % of control where 0% means no effect). In outline: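 HEK293 ACTOne cells with CNG channel (1000/well), endogenous PDE4; membrane potential dye, compounds up to 22.9 uM final. Fluorescence Ex 535/Em 590; RO 20-1724 (100 uM final) as reference.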
(In general: Quantitative high-throughput screening tests each substance at several concentrations.)

In test [6] the target is Guanine nucleotide-binding protein G(i) subunit alpha-1 (Homo sapiens) (UniProt P63096). Briefly: qHTS Assay for Inhibitors of RGS12 GoLoco Motif Activity (Green Fluorophore) (AID 879).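 Note: 0% = labeled peptide with Gαi1 and full inhibition = labeled peptide alone without protein; negative values mean loss of peptide binding seen as reduced polarization.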 The essentials: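 A drop in FITC polarization marked displacement of the FITC-tagged RGS12 GoLoco peptide (10 nM) from Gαi1 (50 nM). Compounds were incubated 10 min at room temperature in Tris pH 7.5 buffer containing 150 mM NaCl, 0.1 mM GDP and 0.05% NP40; unlabeled peptide titration served as control.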

Test [7] has as its target Cytochrome P450 3A4 (Homo sapiens) (UniProt P08684). Briefly: qHTS Assay for Activators of Cytochrome P450 3A4 (AID 885). Note: nearly all actives have a fitted effect of over 65% in size. In outline: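 Human CYP3A4 dealkylates Luciferin-PPXE to luciferin, which luciferase detection converts to light. Substrate was at its KM (25uM), buffer 200mM KPO4, reaction 60 min at RT.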
Test [8] has as its target Cytochrome P450 2C19 (Homo sapiens) (UniProt P33261). In words: qHTS Assay for Inhibitors and Substrates of Cytochrome P450 2C19 (AID 899). Note: % is set by controls: 0 for no effect and ±100 for the full control effect; nearly all actives have a fitted effect of over 60% in size. The essentials: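 5 nM human CYP2C19 with 10uM Luciferin-H EGE (at KM) in 50mM KPO4, compound preincubated 10 min at 37C, then NADPH regeneration for 60 min at 37C. Luciferin read by luminescence after detection reagent; normalized to 57uM ketoconazole as full inhibition.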

Test [9] addresses Muscarinic acetylcholine receptor M1 (Rattus norvegicus) (UniProt P08482). In words: qHTS Assay for Antagonists of Acetylcholine Muscarinic M1 Receptor: Kinetic Measurement of Intracellular Calcium Response (AID 943).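 Note: Fluo-4 calcium signal as peak divided by basal fluorescence over 4 min; nearly all actives have a fitted effect of over 75% in size.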 The essentials:
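Antagonism measured as reduction of carbachol-evoked (EC80, 100 nM final) calcium flux in rat M1-CHO cells after 10 min compound exposure. Fluo-4 signal read kinetically; ratio of maximal to basal fluorescence.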

Test [10] deals with Pyruvate kinase (Leishmania mexicana) (UniProt Q27686). In words: qHTS Validation Assay for Inhibitors of Leishmania Mexicana Pyruvate Kinase (AID 945).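 Note: 0% = DMSO only neutral control wells.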 The essentials:
(§1)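 qHTS eight-point titrations against 0.2 nM LmPYK (E451W) in imidazole buffer pH 7.2 with 0.5 mM PEP, 0.1 mM ADP; 1 h, room temperature. Readout: PKLight luminescence, normalized to neutral DMSO wells.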

The target of test [11] is Pyruvate kinase PKM (Homo sapiens) (UniProt P14618). In words: qHTS Assay for Activators of Human Muscle Pyruvate Kinase (AID 954; active = well fitted curve in the direction sought with a large enough effect, not every such curve was filed as active;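 note: 0% = uninhibited enzyme and -100% = no enzyme or full thiadiazolimine inhibition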). The essentials:
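Compound pinned into substrate mix (0.5 mM PEP, 0.1 mM ADP), then 0.1 nM PKM2 added; 1 h, RT. Stop/detection luciferase reagent added, luminescence read. Normalized to no-inhibition and no-enzyme or reference-inhibitor controls.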

Test [12] concerns the target Pyruvate kinase (Leishmania mexicana) (UniProt Q27686). In words: qHTS Validation Assay for Activators of Leishmania Mexicana Pyruvate Kinase (AID 959). The essentials:
as §1

The target in test [13] is Alpha-galactosidase A (Homo sapiens) (UniProt P06280). In words: Counterscreen for Glucocerebrosidase Inhibitors: qHTS Assay for Human alpha-Galactosidase at pH 4.5 (AID 992). Note: 0% is about no effect. In outline:
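Steps: enzyme (2 nM final), then compound across 0.7 nM to 77 uM, then 80 uM fluorogenic galactopyranoside substrate; incubate 20 min at room temperature; quench at pH 10; measure fluorescence at 365/440 nm.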

Test [14] addresses alpha-glucosidase (Oryza sativa, rice) (UniProt Q653V4). In words: Counterscreen for Glucocerebrosidase Inhibitors: qHTS Assay for Rice alpha-Glucosidase at pH 5.0 (AID 997).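 Note: 0% = full activity with enzyme and -100% = basal without enzyme.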 The essentials: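 Endpoint fluorogenic assay at pH 5.0: compounds (0.7 nM to 77 uM) titrated against 4 nM rice enzyme and 400 uM 4-MU-alpha-glucoside for 20 min at room temperature; NaOH/glycine stop, read ex 365/em 440 nm, Hill-fitted AC50.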
A general note: Counterscreens check selectivity or assay interference.

Test [15] concerns the target DNA repair nuclease/redox regulator APEX1 (Homo sapiens) (UniProt P27695). Briefly: qHTS Validation Assay for Inhibitors of the Human Apurinic/apyrimidinic Endonuclease 1 (APE1) (AID 1705; note: potency is the fitted concentration of half-maximal effect). In outline: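 qHTS, 1536-well. APE1 + cpd 15 min RT → 50 nM TAMRA/BHQ-2 THF-abasic dsDNA substrate → kinetic fluorescence, 3 reads/60 s; delta(read3−read1) = reaction progress. No-enzyme buffer = negative control.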

Test [16] is described as follows: Counterscreen for APE1 Inhibitors: Fluorescent Dye Displacement Validation Assay (AID 1707). Note: potency is the fitted concentration of half-maximal effect. In outline:
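Reaction mixture of 250 nM Thiazole Orange and 50 nM double-stranded abasic-site DNA was dispensed, compounds were pin-transferred, and fluorescence was read at endpoint (480 nm ex, 540 nm em). Reduced fluorescence indicated dye displacement by DNA binding.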

For test [17], the target named is Endonuclease 4 (Escherichia coli (strain K12)) (UniProt P0A6C1). In words: Counterscreen for APE1 Inhibitors: qHTS Validation Assay for Inhibitors of Endonuclease IV (AID 1708). Note: potency is the fitted concentration of half-maximal effect. The essentials:
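Conditions: 2 nM enzyme, 50 nM TAMRA/BHQ-2 substrate, pH 7.5 Tris buffer with 2 mM MgCl2, RT. Compound preincubation 15 min; readout three fluorescence reads 60 s apart, third-minus-first.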

Test [18] is described as follows: qHTS for differential inhibitors of proliferation of Plasmodium falciparum line 7G8 (AID 1815).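 Note: parasite growth measured after three days of incubation; plate controls were vehicle wells for no effect and reference inhibitor wells for full effect.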
Test [19] in a line: qHTS for differential inhibitors of proliferation of Plasmodium falciparum line 3D7 (AID 1876).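 Note: parasite growth measured after three days of culture; 0% = vehicle wells and -100% = reference inhibitor wells.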
A short description of test [20]: qHTS for differential inhibitors of proliferation of Plasmodium falciparum line Dd2 (AID 1882).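 Note: plate controls were DMSO vehicle for no effect and 0.29 µM artemisinin for full effect; nearly all actives have a fitted effect of over 65% in size.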 Particulars: Potency: Plasmodium falciparum Dd2 proliferation inhibition. The essentials:
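SYBR Green DNA fluorescence (ex 485, em 535 nm) after overnight lysis quantifies parasite growth; compound exposure lasted 72 h at 37 C on infected red cells at 2.5% hematocrit, 0.3% parasitemia (final). Artemisinin 0.29 uM and vehicle wells define normalization.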

SMILES strings stand for the structures. Unmarked numbers belong to inactive results. Inconclusive results are not listed. Calls of active or inactive are those of the source. Unless noted, calls come from the whole dose curve; as a rule, active = well fitted curve in the direction sought with a large enough effect; inconclusive = small, poorly fitted or top-dose-only effect, or another doubt; inactive = no such curve, though single readings can be large; an effect the other way counts as inactive or inconclusive. A value given as a limit tells only on which side of the number the result lay.

Sequence of Pyruvate kinase (Leishmania mexicana) (Q27686 2-499 E452W): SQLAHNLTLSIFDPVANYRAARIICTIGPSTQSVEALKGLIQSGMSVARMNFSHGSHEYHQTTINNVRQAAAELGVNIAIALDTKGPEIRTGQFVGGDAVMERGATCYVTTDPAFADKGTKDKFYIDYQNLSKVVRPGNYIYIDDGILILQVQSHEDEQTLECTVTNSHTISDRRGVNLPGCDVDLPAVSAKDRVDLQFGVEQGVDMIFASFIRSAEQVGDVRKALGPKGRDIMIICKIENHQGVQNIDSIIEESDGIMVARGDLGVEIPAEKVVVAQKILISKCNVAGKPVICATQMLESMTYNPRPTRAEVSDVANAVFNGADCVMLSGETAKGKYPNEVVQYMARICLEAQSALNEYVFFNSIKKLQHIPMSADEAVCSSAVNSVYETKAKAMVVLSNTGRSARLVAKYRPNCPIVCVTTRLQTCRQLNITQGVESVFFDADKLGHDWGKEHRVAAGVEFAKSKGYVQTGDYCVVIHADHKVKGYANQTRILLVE
Sequence of Muscarinic acetylcholine receptor M1 (Rattus norvegicus) (P08482 whole entry, looked up): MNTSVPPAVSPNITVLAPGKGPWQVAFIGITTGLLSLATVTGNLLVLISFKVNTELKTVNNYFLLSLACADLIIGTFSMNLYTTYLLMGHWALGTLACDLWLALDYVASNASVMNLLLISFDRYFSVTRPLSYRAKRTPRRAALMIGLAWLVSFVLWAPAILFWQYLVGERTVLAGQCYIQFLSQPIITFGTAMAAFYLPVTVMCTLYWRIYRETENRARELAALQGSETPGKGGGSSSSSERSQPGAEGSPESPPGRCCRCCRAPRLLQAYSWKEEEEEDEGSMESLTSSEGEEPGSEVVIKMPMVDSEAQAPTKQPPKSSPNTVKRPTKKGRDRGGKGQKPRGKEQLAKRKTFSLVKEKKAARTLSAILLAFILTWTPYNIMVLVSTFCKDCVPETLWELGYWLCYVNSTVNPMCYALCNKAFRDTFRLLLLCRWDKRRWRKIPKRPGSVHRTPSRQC
Sequence of 3',5'-cyclic-AMP phosphodiesterase 4B (Homo sapiens) (Q07343 whole entry, looked up): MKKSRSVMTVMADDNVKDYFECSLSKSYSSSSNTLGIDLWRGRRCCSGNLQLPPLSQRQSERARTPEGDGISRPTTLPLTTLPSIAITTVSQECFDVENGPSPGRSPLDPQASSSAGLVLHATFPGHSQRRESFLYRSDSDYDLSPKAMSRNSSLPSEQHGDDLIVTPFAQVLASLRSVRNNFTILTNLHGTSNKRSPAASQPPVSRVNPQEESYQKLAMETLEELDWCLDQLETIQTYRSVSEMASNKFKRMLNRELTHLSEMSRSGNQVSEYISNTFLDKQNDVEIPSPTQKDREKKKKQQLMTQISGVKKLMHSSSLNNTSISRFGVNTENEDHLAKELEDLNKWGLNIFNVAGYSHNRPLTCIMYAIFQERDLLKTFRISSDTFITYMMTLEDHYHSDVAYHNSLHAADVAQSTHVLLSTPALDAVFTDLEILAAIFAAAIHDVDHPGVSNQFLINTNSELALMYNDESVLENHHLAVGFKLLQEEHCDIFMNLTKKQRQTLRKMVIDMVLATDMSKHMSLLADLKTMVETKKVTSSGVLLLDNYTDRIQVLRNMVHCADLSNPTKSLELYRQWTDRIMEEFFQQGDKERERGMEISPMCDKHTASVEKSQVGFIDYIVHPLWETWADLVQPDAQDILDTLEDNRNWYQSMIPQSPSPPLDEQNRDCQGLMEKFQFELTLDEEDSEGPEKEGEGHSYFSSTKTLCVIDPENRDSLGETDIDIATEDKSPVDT
Sequence of Pyruvate kinase PKM (Homo sapiens) (P14618 whole entry, looked up): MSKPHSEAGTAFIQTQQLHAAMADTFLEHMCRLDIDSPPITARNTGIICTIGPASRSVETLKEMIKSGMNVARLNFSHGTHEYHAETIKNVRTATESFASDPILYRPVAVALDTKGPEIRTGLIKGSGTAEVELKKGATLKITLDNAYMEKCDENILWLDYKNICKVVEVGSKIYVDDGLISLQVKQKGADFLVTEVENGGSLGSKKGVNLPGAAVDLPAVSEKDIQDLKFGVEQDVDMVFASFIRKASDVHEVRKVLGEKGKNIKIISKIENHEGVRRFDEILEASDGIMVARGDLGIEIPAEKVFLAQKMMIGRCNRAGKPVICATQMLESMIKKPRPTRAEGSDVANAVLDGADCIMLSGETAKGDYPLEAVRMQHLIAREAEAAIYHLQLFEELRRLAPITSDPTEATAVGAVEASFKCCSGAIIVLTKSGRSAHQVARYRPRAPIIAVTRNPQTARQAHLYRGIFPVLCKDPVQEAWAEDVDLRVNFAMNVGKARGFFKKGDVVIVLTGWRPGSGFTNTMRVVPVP
Sequence of Alpha-galactosidase A (Homo sapiens) (P06280 whole entry, looked up): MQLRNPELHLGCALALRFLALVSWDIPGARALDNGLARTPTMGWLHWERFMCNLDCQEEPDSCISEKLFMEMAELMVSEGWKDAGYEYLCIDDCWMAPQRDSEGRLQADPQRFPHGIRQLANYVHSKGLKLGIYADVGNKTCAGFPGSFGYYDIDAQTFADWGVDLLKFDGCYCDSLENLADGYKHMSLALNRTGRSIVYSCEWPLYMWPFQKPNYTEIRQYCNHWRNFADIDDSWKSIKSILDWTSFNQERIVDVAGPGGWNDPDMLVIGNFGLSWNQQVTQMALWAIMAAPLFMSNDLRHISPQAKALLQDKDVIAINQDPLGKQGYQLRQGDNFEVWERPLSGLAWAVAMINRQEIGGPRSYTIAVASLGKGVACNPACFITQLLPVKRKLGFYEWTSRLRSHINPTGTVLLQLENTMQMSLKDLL
Sequence of DNA repair nuclease/redox regulator APEX1 (Homo sapiens) (P27695 whole entry, looked up): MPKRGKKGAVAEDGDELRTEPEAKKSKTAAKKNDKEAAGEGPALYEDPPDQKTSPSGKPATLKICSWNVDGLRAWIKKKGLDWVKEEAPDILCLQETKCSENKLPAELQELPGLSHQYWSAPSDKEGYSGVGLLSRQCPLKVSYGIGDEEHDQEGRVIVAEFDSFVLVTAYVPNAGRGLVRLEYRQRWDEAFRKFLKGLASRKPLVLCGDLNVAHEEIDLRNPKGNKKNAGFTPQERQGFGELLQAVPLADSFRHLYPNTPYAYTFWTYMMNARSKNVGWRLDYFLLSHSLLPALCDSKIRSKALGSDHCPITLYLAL
Sequence of Cytochrome P450 1A2 (Homo sapiens) (P05177 whole entry, looked up): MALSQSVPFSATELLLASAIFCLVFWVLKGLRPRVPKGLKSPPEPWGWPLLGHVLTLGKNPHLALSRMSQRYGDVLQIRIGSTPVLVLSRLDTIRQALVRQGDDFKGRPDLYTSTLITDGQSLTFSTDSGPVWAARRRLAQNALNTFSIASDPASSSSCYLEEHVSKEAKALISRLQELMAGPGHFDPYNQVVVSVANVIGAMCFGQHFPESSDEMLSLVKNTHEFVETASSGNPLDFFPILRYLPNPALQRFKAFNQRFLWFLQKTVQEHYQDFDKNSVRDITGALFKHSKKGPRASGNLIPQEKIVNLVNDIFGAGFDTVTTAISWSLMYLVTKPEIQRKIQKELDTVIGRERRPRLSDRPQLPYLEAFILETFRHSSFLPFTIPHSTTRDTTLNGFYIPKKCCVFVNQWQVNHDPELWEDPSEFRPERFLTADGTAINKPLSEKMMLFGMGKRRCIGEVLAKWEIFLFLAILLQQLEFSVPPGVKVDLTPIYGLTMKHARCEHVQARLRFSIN
Sequence of Cytochrome P450 2C19 (Homo sapiens) (P33261 whole entry, looked up): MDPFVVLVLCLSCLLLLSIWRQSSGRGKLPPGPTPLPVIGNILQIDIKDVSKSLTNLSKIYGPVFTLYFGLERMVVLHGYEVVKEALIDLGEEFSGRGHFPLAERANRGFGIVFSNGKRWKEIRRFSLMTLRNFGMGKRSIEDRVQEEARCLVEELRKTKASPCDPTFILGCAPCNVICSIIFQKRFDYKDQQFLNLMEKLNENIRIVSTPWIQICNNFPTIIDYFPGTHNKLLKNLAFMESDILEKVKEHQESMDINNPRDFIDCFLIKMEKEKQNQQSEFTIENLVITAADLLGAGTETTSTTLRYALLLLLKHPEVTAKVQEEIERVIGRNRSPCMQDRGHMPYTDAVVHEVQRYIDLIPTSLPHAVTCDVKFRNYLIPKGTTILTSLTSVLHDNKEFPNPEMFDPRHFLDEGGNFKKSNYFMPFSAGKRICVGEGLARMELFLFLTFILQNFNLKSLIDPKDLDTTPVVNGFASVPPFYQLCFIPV

For the compound `Nc1c(S(=O)(=O)O)cc(Nc2ccc(Nc3nc(Cl)nc(Nc4ccc(S(=O)(=O)O)cc4)n3)c(S(=O)(=O)O)c2)c2c1C(=O)c1ccccc1C2=O`, in test [1], the activity change, negative = inhibition was -21.1%. Moreover, the Potency was 15.8 µM (active) in [2]; over 46 µM in test [3]; over 46 µM in [4]; 0.631 µM (active) in test [12]; 0.251 µM (active) in test [15]; 8.91 µM (active) in test [16]. Moreover, in test [17], the Potency was 3.98 µM (active). Besides, the Potency result in test [5], in [7], in [8], in test [9], in test [10] and in [18] was “inactive” each time. The Potency entry in [19] and in [20] was “inactive” each time. The compound was called inactive in test [6], in test [11], in [13] and in [14].
